Screening data deposited in PubChem by National Center for Advancing Translational Sciences (NCATS).
gsp antagonist: qHTS for Antagonists of gsp, the Etiologic Mutation Responsible for Fibrous Dysplasia/McCune-Albright Syndrome: qHTS; AID 624288, 2012; Potency, µM (series often up to 76.9 µM), without a hit: top-dose activity change, negative = inhibition, hits mostly inhibitors; gsp-mutant cells, cAMP HTRF, 30 min; hit rate 0.4% among 340,000; calls by dose curve; cell line not stated here;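 note: intracellular cAMP measured with PDE inhibitor Ro 20-1724 present during compound exposure; potency is the fitted concentration of half-maximal effect; % is set by controls: 0 for no effect and ±100 for the full control effect; nearly all actives have a fitted effect of over 65% in size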
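Cells, 2000/well, grown 16–24 h in DMEM 10% FBS with 0.5 mg/ml G418, then compounds plus […] (300 uM addition stock), 30 min at 37C. cAMP read by HTRF (cAMP-d2 and anti-cAMP antibody-K in lysis buffer) after 30 min RT.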
gsp ag: qHTS for Agonist of gsp, the Etiologic Mutation Responsible for Fibrous Dysplasia/McCune-Albright Syndrome: qHTS; gsp mutant cells, cAMP HTRF, 30 min; Potency, µM (titrated, usually from 76.9 µM), for the others: top-dose activation (cAMP increase), usual class: activators; hit rate 0.13% among 340,000; AID 624287, 2012; active = well fitted activation curve with a large enough effect; inconclusive = small, poorly fitted or top-dose-only effect, or another doubt; inactive = no such curve, though single readings can be large or run the other way; cell line not stated here;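 note: phosphodiesterase inhibitor Ro 20-1724 added with compounds to block cAMP breakdown; potency is the fitted concentration of half-maximal effect; nearly all actives have a fitted effect of over 60% in size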
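Cells in DMEM/10% FBS with G418 were pretreated with compounds in DMSO plus […] (300 uM stock) for 30 min at 37C. cAMP was measured by HTRF (cAMP-d2 plus anti-cAMP antibody-K) after 30 min at room temperature.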
RXFP1 antag: qHTS Assay for Antagonists of the Relaxin Receptor RXFP1 | HEK293-RXFP1, relaxin-stimulated cAMP HTRF, 30 min; hits give low values | activity change, negative = inhibition, % at 57.5 µM | hit rate 0.59% among 350,000;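 active = activity change of -60% or lower, but not beyond a set lower limit; inconclusive = change between -60% and -40%, or beyond the set limit; inactive = change above -40%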; note: % is set by controls: 0 for no effect and ±100 for the full control effect
Target sequence (Q9HBX9 whole entry, looked up): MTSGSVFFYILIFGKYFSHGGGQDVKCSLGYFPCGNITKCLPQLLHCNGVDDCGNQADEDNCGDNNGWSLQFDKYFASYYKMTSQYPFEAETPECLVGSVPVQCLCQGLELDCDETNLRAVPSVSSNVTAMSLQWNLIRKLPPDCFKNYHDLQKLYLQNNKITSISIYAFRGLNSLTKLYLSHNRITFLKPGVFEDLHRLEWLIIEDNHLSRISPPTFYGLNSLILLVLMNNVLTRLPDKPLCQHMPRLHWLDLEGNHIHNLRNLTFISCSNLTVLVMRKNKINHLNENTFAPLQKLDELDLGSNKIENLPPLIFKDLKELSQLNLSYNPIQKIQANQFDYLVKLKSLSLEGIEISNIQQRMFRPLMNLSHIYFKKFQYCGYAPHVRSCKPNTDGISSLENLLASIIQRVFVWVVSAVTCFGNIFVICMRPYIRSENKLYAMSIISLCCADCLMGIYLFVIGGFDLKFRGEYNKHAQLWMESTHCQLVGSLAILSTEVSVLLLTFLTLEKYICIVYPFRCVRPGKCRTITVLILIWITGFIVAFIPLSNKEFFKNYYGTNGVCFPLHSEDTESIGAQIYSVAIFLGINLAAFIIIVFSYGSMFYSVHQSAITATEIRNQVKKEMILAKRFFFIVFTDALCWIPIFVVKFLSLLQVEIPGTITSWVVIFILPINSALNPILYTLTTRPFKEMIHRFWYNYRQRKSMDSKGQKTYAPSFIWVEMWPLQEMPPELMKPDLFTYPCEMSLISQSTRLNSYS
TSHR antagonist: Antagonists of the Thyroid Stimulating Hormone Receptor: HTS campaign. hit rate 0.2% among 330,000. Thyrotropin receptor (Homo sapiens), P16473. TSHR-expressing cells, TSH-stimulated cAMP HTRF, 2 h; hits give low values. activity change, negative = inhibition, % at 11.5 µM;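 active = activity change below a set negative limit, meaning inhibition stronger than a set level, cut at about -70% in these data; inconclusive = activity change between two set negative limits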; note: % is set by controls: 0 for no effect and ±100 for the full control effect
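Read-out is FRET at 665 nm (cryptate excitation 337 nm) from a cryptate-tagged anti-cAMP antibody, competed by cell cAMP against cAMP-d2. Compounds are tested on freshly harvested TSHR cells challenged with 4nM TSH (EC80) for 2 hours at 37 deg C.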
RXFP1 agonist: qHTS Assay for Agonists of the Relaxin Receptor RXFP1. Relaxin receptor 1 (Homo sapiens), Q9HBX9. HEK293T-RXFP1 cAMP TR-FRET, 30 min; response scale: percent of porcine relaxin response, buffer zero. Potency, µM (titrated, usually from 57.5 µM), inactives show top-dose activation, actives largely listed as activators. hit rate 0.3% among 370,000. AID 2676, 2010; active = well fitted activation curve with a large enough effect; inconclusive = small, poorly fitted or top-dose-only effect; note: potency is the fitted concentration of half-maximal effect; % is set by controls: 0 for no effect and ±100 for the full control effect; nearly all actives have a fitted effect of over 60% in size
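Agonist response is measured as cAMP accumulation in an RXFP1-transfected HEK293T line under PDE4 inhibition. Values are scaled between buffer-only and 29 nM porcine relaxin, and EC50s come from standard Hill equation fits.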
Numbers without * were called inactive; ? = inconclusive; · = no result given; ! = not active in a repeat; [ ] = another dose, or the depositor's remark. Shown are actives, neighbours in structure and some others; about 1% of the full set was active somewhere.

SMILES	gsp antagonist	gsp ag	RXFP1 antag	TSHR antagonist	RXFP1 agonist
CCCCNC(=O)NS(=O)(=O)c1ccc(N)cc1	·	·	-12.0	·	·
COc1ccc(OC)c(/C=N/NC(=O)CN2CCSCC2)c1	4.6%	11.9%	0.6	-4.7	0.2%
CN(C)c1ccc(/C=C2\SC(=S)N(Nc3ncc(C(F)(F)F)cc3Cl)C2=O)cc1	5.3%	-29.3%	8.2	-19.6	-1.6%
O=C(COc1ccc2ccccc2c1)NNC(=O)Cc1ccccc1	-23.7%	-4.9%	-120.0*	1.2	12.7%
CC(C)Cn1c(N)c(C(=O)COC(=O)c2cccc(Cl)c2)c(=O)n(C)c1=O	50.1µM*	4.1%[15.4 µM]	-33.8	-5.5	7.1%
Cn1nc(C(F)(F)F)c2cc(C(=O)Nc3ccc(F)c(Cl)c3)sc21	?	14.2%	-75.9*	-24.7	-1.4%
CC(=O)Oc1ccc(N2C(=O)C3C4C=CC(CO)(O4)C3C2=O)cc1 (stereo not given)	-0.4%	-14.6%	-5.4	11.6	0.6%
Cc1cc(N/N=C/c2ccc(O)c(C)c2O)nc(-c2ccccc2O)n1	-20.8%	?	-72.2*	-17.9	-0.3%
CCSC1=NSC2=NC(=O)/C(=C\c3coc4ccccc4c3=O)C(=N)N12	?	-4.5%	-32.1	-90.6*	4.4%
CCOC(=O)Cc1csc(NC(=O)COc2ccc(N(C)S(=O)(=O)c3cccs3)cc2)n1	35.5µM*	-42.7%	-14.4	?	2.7%
Cn1sc(NC(=O)c2cccc(Cl)c2)nc1=O	28.2µM*	15.4%	-25.4	-11.1	1.3%
Cc1cccc(CNc2ncnc3ccc(-c4ccc5c(ccn5C)c4)cc23)c1	·	·	·	-8.2	3.8%
CCCCCCCCCCCCCCCC[N+](C)(C)CC	7.4%	·	-86.8*	-4.6	0.6%
O=C1C(SCCO)=C(SCCO)C(=O)c2ccccc21	35.5µM*	·	·	-86.5*!	-3.0%
O=C(OCC#CCNc1nnc(-c2cccc3ccccc23)o1)c1cccs1	·	·	·	8.9	1.4%
CC(=O)c1cccc(OCc2cc(C(=O)N3CCC(N4CCCCC4)CC3)no2)c1	-2.9%	15.3%	-81.0*	-3.8	-0.1%
Cc1cc(OC(C)C(=O)Nc2c(C(=O)c3ccc(F)cc3)oc3ccccc23)ccc1Cl (stereo not given)	·	·	·	·	22.7%
COc1cccc(C(=O)Nc2ccc(NC(=O)C3CCCCC3)nc2)c1	-7.7%	-25.9%	-20.3	-103.0*	-6.0%
CC1(C)CC(C(CCN(Cc2ccccc2)C(=O)c2ccco2)c2ccc(F)cc2)CCO1 (stereo not given)	28.2µM*	-3.0%	-28.5	-1.3	2.4%
Cn1cnnc1Sc1nc2c(c(=O)n(C)c(=O)n2C)n1C	10.0%	22.4µM*	3.6	·	·
COc1ccc(CNCc2cc(C)c(OC)cc2C)c(OC)c1	12.8%	15.8%	-8.9	-128.6*	-1.4%
CCC1CN(C(=O)NCc2ccccc2)c2ccccc2O1 (stereo not given)	3.5%	7.4%[15.4 µM]	-8.5	-71.5*	2.3%
CN(C)C(=S)Nc1cccc(-c2n[nH]c(=S)o2)c1	-0.1%	6.7%[15.4 µM]	-3.6	15.4	20.1%
COc1ccc(Nc2ncnc3c2cnn3C)c(OC)c1	·	·	6.3	·	29.9%
Cc1cccc(C)c1Nc1c(-c2ccc(Cl)s2)nc2ncccn12	·	·	-30.8	·	11.1%
SMILES	gsp antagonist	gsp ag	RXFP1 antag	TSHR antagonist	RXFP1 agonist
CCOc1ccc(/C=N/NC(=O)c2ccc(CSc3nc4ccccc4[nH]3)cc2)cc1	-15.2%	?	-3.0	33.3	0.1%
Cc1nn2c(NCCOCCO)c3c(nc2c1-c1ccccc1)CCCC3	-11.7%	0.9%	-5.1	1.0	-0.3%
O=C(CS(=O)(=O)c1nc(-c2ccc(Cl)cc2)cn1-c1ccccc1)Nc1ccc(F)cc1F	·	·	-63.9*	·	-3.1%
CCOC(=O)C1=C(CN2CCN(c3cc(C)ccc3C)CC2)NC(=O)NC1c1ccc(Cl)cc1 (stereo not given)	·	·	-20.9	·	0.3%
O=C(c1ccccc1F)N1c2ncnn2C2(CCCCC2)[C@@H]2CCCC[C@@H]21	·	·	-8.0	·	1.3%
C(=NOCc1ccccc1)c1ccncc1	10.0%	-10.3%	-0.5	·	·
COc1ccc(N2CCN(CC(=O)c3ccc(Cl)cc3)CC2)cc1	-5.6%	1.7%	-20.9	4.9	-3.5%
Cn1c(=O)c2c(c3ccccc31)OC(=O)CC2c1cccc(F)c1 (stereo not given)	·	·	·	·	7.3%
O=C(Nc1nc(-c2ccc(F)cc2)cs1)c1cccc(N2C(=O)CCC2=O)c1	?	-33.6%	-21.8	15.5	5.4%
COc1ccc(OC)c(/C=C2\SC(=S)N(NS(=O)(=O)c3ccc(C)cc3)C2=O)c1	?	1.0%	?	-17.2	3.2%
Cc1ccc2nc(Cl)c(/C=N/NC(=O)c3ccccc3O)cc2c1	35.5µM*	-11.3%	-11.1	-31.4	0.7%
COc1ccc(/C=C/C(=O)Nc2ccc(C)c(S(=O)(=O)N3CCOCC3)c2)cc1	31.6µM*	·	·	-32.0	·
COC(=O)c1c(NC(=O)C(C)(C)C)sc2c1CCN(Cc1ccccc1)C2	-4.3%	-1.3%	-68.4*	-10.6	3.1%
O=C(C#Cc1ccccc1)c1ccccc1	·	?	-107.0*	·	·
NS(=O)(=O)c1ccc(CCNC(=O)c2ccc(Cl)s2)cc1	-5.2%	-16.6%	2.6	3.8	3.2%
CN1C(=O)/C(=C/c2ccccc2F)Sc2ccc(C(=O)N3CCCC3)cc21	28.2µM*	5.3%	-24.6	-21.3	-0.5%
Cc1ccc(N(C)C(=O)c2ccc3c(Cl)c4c(nc3c2)CCC4)cc1C	?	1.9%	-88.8*	2.2	1.5%
Cc1ccc(NC(=O)/C(C#N)=C/c2cc(C)n(-c3ccc(Br)cc3)c2C)cc1C	·	·	-63.3*	·	0.4%
CNC(=S)N(Cc1ccco1)Cc1cc2cc(OC)c(OC)cc2[nH]c1=O	6.31µM*	-3.2%[15.4 µM]	-2.5	-0.3	-0.1%
CC(CCc1ccccc1)NC(=O)C1CCN(c2nnc(-n3cccc3)s2)CC1 (stereo not given)	-2.4%	12.6µM*	·	0.6	-0.9%
CCOC(=O)c1ccc(N2C(=O)c3[nH]nc(-c4ccccc4)c3C2c2ccc(CC)cc2)cc1 (stereo not given)	·	·	·	·	1.9%
O=C(COC(=O)COc1ccc(Cl)cc1Cl)NC1CCCCCC1	3.3%	-29.2%	5.8	4.6	0.6%
